{
  "source": "PubChem BioAssay (Tox21)",
  "note": "Results filed as inconclusive are left out. Active and inactive are the calls of the source. Calls follow the shape of the full dose curve. Positions of bridges follow the written chain, without caps; N, C: chain ends. Non-standard residues stand in square brackets, D forms with d. Residues, ends and D or L forms follow the SMILES beside them. hArg = N=C(N)NCCCC[C@H](N)C(=O)O; Mpa = O=C(O)CCS",
  "data": [
    {"assay": "qHTS assay to identify small molecule agonists of the NFkB signaling pathway - cell viability counter screen (AID 1159515); also: nearly all actives have a fitted effect of over 55% in size", "details": "NFkB-bla ME-180 viability, CellTiter-Glo luminescence, 5 h; series mostly up to 61 µM", "source_text": "National Center for Advancing Translational Sciences [NCATS]\nNIH Chemical Genomics Center [NCGC]\nU.S. Environmental Protection Agency [EPA]\nNational Institutes of Environmental Health Sciences [NIEHS]\nNational Toxicology Program [NTP]\nU.S. Food and Drug Administration [FDA]\nTranscription factors and their stimulated target gene expression play pivotal roles across many cellular processes including responses to environmental stimuli. Proper regulation of associated pathways is critical to maintain cell health and function. Constitutive activation of transcription factor pathways has been implicated in tumors as it may block cellular functions such as apoptosis and lead to invasion and metastasis. One important transcription factor that stimulates gene expression in response to cytokines, UV radiation, and other stimuli is nuclear factor-kappa B (NFkB). To measure activation of the NFkB pathway, the CellSensor NFkB-bla ME-180 cell line (Life Technologies, Carlsbad, CA) that stably expresses beta-lactamase reporter gene under the regulation of a NF-kB response element was used. This assay allows measurement of the NFkB pathway activity induced by compounds in a ME-180 cell line. This system quantitates NF-kB activity using a FRET-based assay system where beta-lactamase expression disrupts FRET, allowing for fluorescent measurement of activity. This cell line has been used to screen the Tox21 10K compound library and to identify compounds that induce the NFkB pathway activity. The cytotoxicity of the Tox21 compound library against the NFkB-bla ME-180 cell line was tested in parallel by measuring cell viability using the CellTiter-Glo assay in the same wells.\nTox21 Assay Protocol Summary:\nNFkB-bla ME-180 cells were dispensed at 2,000 cells/6 uL of assay medium per well into black wall/clear-bottom 1536-well plates using a Multidrop Combi (ThermoFisher Scientific, Waltham, MA) dispenser. After the assay plates were incubated at 37 C and 5% CO2 for an overnight, 23 nL of compounds dissolved in DMSO, positive controls or DMSO only was transferred to the assay plate by a Pintool station (Kalypsys, San Diego, CA). The assay plates were incubated at 37 C and 5% CO2 for 5 hr. One uL of LiveBLAzer B/G FRET substrate (Life Technologies) was added using a Flying Reagent Dispenser (Aurora Discovery, San Diego, CA) and the plates were incubated at room temperature for 1.5 hr. Fluorescence intensity (405 nm excitation, 460 nm and 530 nm emissions) was measured using an Envision plate reader (PerkinElmer, Shelton, CT). For cytotoxicity, 3 ul/well of CellTiter-Glo reagent was added into the assay plates using an FRD. After 30 min incubation at room temperature, the luminescence intensity was measured using a ViewLux plate reader (PerkinElmer).", "values": [
      {"smiles": "CCOC(=O)CC1(C)OCC(C)O1", "note": "(stereo not given)", "outcome": "inactive"},
      {"smiles": "O=C1OCCO1", "outcome": "inactive"},
      {"smiles": "CCC/C=C(\\C=O)CC", "outcome": "inactive"},
      {"smiles": "Cc1c(C(=O)c2c[nH]n(C)c2=O)ccc(S(C)(=O)=O)c1C1=NOCC1", "outcome": "inactive"},
      {"smiles": "OC1(c2ccc(Cl)cc2)CCNCC1", "outcome": "inactive"},
      {"smiles": "CC(C)=CCC[C@@](C)(O)[C@H]1CC=C(C)CC1", "outcome": "inactive"},
      {"smiles": "C[Si]1(C)O[Si](C)(C)O[Si](C)(C)O[Si](C)(C)O[Si](C)(C)O1", "outcome": "inactive"},
      {"smiles": "CC(C)Cn1cnc2c1c(=O)n(C)c(=O)n2C", "outcome": "inactive"},
      {"smiles": "Cc1cc(C)c(C(=O)O)c(C)c1", "outcome": "inactive"},
      {"smiles": "OCCN1CCOCC1", "outcome": "inactive"},
      {"smiles": "O=C[O][Al]([O]C=O)[O]C=O", "outcome": "inactive"},
      {"smiles": "CN(C)CCOC(=O)C(c1ccccc1)C1(O)CCCC1", "note": "(stereo not given)", "outcome": "inactive"},
      {"smiles": "Cc1ccc(C(C)NC(=O)[C@@H](NC(=O)OC(C)C)C(C)C)cc1", "note": "(stereo not given in full)", "outcome": "inactive"},
      {"smiles": "Cc1ccnc(N)c1", "outcome": "inactive"},
      {"smiles": "O=C(O)CSCC(=O)NC1CCSC1=O", "note": "(stereo not given)", "outcome": "inactive"},
      {"smiles": "CCCc1ccc(O)cc1", "outcome": "inactive"},
      {"smiles": "C=CCCCCCCCC", "outcome": "inactive"},
      {"smiles": "CCN(CC)CCN", "outcome": "inactive"},
      {"smiles": "Fc1ccccc1", "outcome": "inactive"},
      {"smiles": "O=C1NC(c2ccccc2)(c2ccccc2)C(=O)N1COP(=O)(O)O", "outcome": "inactive"},
      {"smiles": "NC(=O)[C@@H]1CSSCCC(=O)N[C@@H](CCCCN=C(N)N)C(=O)NCC(=O)N[C@@H](CC(=O)O)C(=O)N[C@@H](Cc2c[nH]c3ccccc23)C(=O)N2CCC[C@H]2C(=O)N1", "note": "([Mpa][hArg]GDWPC-NH2; disulfide 1-7)", "outcome": "inactive"},
      {"smiles": "COC(=O)CCCCC(=O)O", "outcome": "inactive"},
      {"smiles": "c1ccc2cnccc2c1", "outcome": "inactive"},
      {"smiles": "CC1=NN(c2ccc(S(=O)(=O)O)cc2)C(=O)C1", "outcome": "inactive"},
      {"smiles": "CCC(C)C(=O)OCCc1ccccc1", "note": "(stereo not given)", "outcome": "inactive"},
      {"smiles": "c1ccc(-c2nn[nH]n2)cc1", "outcome": "inactive"},
      {"smiles": "CCNC(=O)NCc1cccc(Cl)c1", "outcome": "inactive"},
      {"smiles": "CCCCCCCCCOC(=O)CCCCC(=O)OCCCCCCC", "outcome": "inactive"},
      {"smiles": "OC[C@@H](O)C(O)[C@@H](O)CO", "note": "(stereo not given in full)", "outcome": "inactive"},
      {"smiles": "CC(C)=CCC/C(C)=C/COC=O", "outcome": "inactive"},
      {"smiles": "OC[C@H]1O[C@@H](O[C@@H]2[C@@H](CO)O[C@](O)(CO)[C@H]2O)[C@H](O)[C@@H](O)[C@H]1O", "outcome": "inactive"},
      {"smiles": "CCCCCC/C=C/C(=O)OC", "outcome": "inactive"},
      {"smiles": "Nc1nc(-c2ccccc2)c(Br)c(=O)[nH]1", "outcome": "inactive"},
      {"smiles": "CC(=O)C1C(=O)C=C(C)OC1=O", "note": "(stereo not given)", "outcome": "inactive"},
      {"smiles": "CCCC(=O)OC/C=C(\\C)CCC=C(C)C", "outcome": "inactive"},
      {"smiles": "CCCCCCC1(C)CCC(=O)O1", "note": "(stereo not given)", "outcome": "inactive"},
      {"smiles": "CC(C)NCC(O)c1ccc2ccccc2c1", "note": "(stereo not given)", "outcome": "inactive"},
      {"smiles": "CN(C)CC/C=C1/c2ccccc2COc2ccc(CC(=O)O)cc21", "outcome": "inactive"},
      {"smiles": "CC(C)OC(=O)OCOP(=O)(CO[C@H](C)Cn1cnc2c(N)ncnc21)OCOC(=O)OC(C)C", "outcome": "inactive"},
      {"smiles": "CC(=O)c1cc(C)oc1C", "outcome": "inactive"}
    ]}
  ]
}
